About 13,000 (27%) of roughly 48,000 compounds showed an effect of 50% or more. The list shows a part of the results.

This assay has as its system Wolbachia pipientis. In words: Anti-Wolbachia Cell-Based Screen. The class given is functional. Further details: scale not given: in the data most compounds retested in dose-response had high values. The note with it: 5 µM.
`COCC1CN(Cc2ccc(OC)cc2)Cc2nn(C)cc21.O=C(O)C(F)(F)F` (stereo unspecified): the “Percent Effect” value is given as -23.14%.
Consider `CCN1C[C@H]2C3(CCN(C(C)=O)CC3)CC[C@@]2(C(=O)N(C)C)C1.O=C(O)C(F)(F)F`, for which the “Percent Effect” value was 6.202%.
Regarding `NC(=O)N1CCCN(C(=O)Nc2cc(-n3cccc3)ccc2F)CC1`, the “Percent Effect” value was -14.58%.
In the case of `CCN(CC)S(=O)(=O)CCNC(=O)c1cc2cccc(F)c2o1` it was -15.07%; in that of `Cc1ccc(CN2C[C@@H](C(=O)O)[C@H](c3cccnc3)C2)s1`, -1.112%; in that of `COc1c(C2CCCN2C(=O)c2ccoc2C)c(C)nn1C` (stereo unspecified), -17.99%.
With `O=C(O)C(F)(F)F.O=C([C@H]1CC[C@@H]2[C@@H](CCN2Cc2ccsc2)O1)N1CCOCC1`, the “Percent Effect” value is listed as -4.642%.
Consider `CCCn1[nH]cc/c1=N\C(=O)CN1CCCC1c1c(C)nn(C)c1C` (stereo unspecified), for which the “Percent Effect” value is -11.65%.
Under `Cc1ccccc1CS(=O)(=O)c1nnc(C(C)NC(=O)OC(C)(C)C)o1` (stereo unspecified) stands 85.24%; under `O=C(O)[C@]12CCCN(Cc3nccs3)[C@@H]1CCN(c1cnccn1)C2`, 6.87%.
In the case of `CC(C)OCCOCc1cccc(NC(=O)NCc2ccncc2)c1`, the “Percent Effect” value was 3.047%.
For the compound `CN(C)C(=O)CCCS(=O)(=O)Cc1cc(Cl)c2c(c1)OCO2`, the “Percent Effect” value was found to be 133.3%.
Take `CN(Cc1nc(Cc2cccc(C(F)(F)F)c2)no1)C1CCOCC1`: the “Percent Effect” value amounted to 106.5%.
Turning to `CN(Cc1ccc(F)cc1)C(=O)CN1CCCC(Cn2cncn2)C1` (stereo unspecified), the “Percent Effect” value was -5.404%.
Under `CN(Cc1cc2n(n1)CCNC2)Cc1noc(C2CCC2)n1` stands -1.079%; under `O=C(Nc1ccccc1OCC(F)F)N[C@@H]1C=C[C@H](CO)C1`, -12.74%; under `O=C(O)C(F)(F)F.O=C(O)C(F)(F)F.c1csc(CN2CCC3(CC2)CCN(CC2CC2)CC3)n1`, 12.33%.
In the case of `Cc1cc(C)cc(C2(C(=O)NCC3CCN(CC(F)(F)F)C3)CC2)c1` (stereo unspecified) it was 144.8%; in that of `O=C(c1cnc(-c2ncccn2)s1)N1CCCC1Cn1cccn1` (stereo unspecified), 93.22%; in that of `Cc1c(I)cccc1C(=O)NCc1ncc[nH]1`, -7.865%.
Consider `O=C(NCCNc1ncccn1)c1ccc(-c2ccco2)[nH]c1=O`, for which the “Percent Effect” value was 7.88%.
With `NC1(c2nc(-c3ccccc3)cc(=O)[nH]2)CCCC1`, the “Percent Effect” value is -3.244%.
In the case of `N#Cc1ccc(F)c(CN2CCc3sccc3C2)c1` it was 10.21%.
Consider `COc1ccc(CN2CCn3cc(Cn4cccn4)nc3C2)cc1.O=C(O)C(F)(F)F`, for which the “Percent Effect” value was -6.787%.
Under `CC(C)NC(=O)CN(C)C(=O)c1c(Cl)c2ccccc2n1C` stands 7.479%; under `CNC(=O)c1cc2c(nc1N(C)C)CCN(C)CC2.O=C(O)C(F)(F)F.O=C(O)C(F)(F)F`, 0.7225%.
In the case of `CCOCCN1CCN(Cc2cccc(C(=O)N(C)C)c2)CC1` it was -1.534%; in that of `CS(=O)(=O)Cc1cc(Cl)c2c(c1)OCCCO2`, 18.55%; in that of `COCCCNC(=O)Nc1ccc(F)c(C(N)=O)c1`, 133.6%.
In the case of `CCOCc1ccccc1NC(=O)NCC(C)(O)c1cccs1` (stereo unspecified) it was -8.36%; in that of `O=C1NCCCC12CCN(S(=O)(=O)N1CCOCC1)C2` (stereo unspecified), -15.95%.
As for `Cn1cc(C(=O)N2CCN(c3ccccc3)CC2)ccc1=O`, the “Percent Effect” value was -6.133%.
Under `Cc1cc(C)n(-c2ccc(CNCc3ccc(OC(C)C)cc3)cn2)n1` stands -13.05%; under `COc1ccccc1C(=O)N1CCCC1Cn1cc(C)cn1` (stereo unspecified), -4.126%; under `Cc1nc(CN2CCC3(CCCN(Cc4cccnc4)C3)C2=O)cs1.O=C(O)C(F)(F)F.O=C(O)C(F)(F)F.O=C(O)C(F)(F)F` (stereo unspecified), 115.5%.
For `CCN(CC)C(=O)C1(NCc2nc(C)c(C)o2)CCCCC1`, the “Percent Effect” value was -3.366%.
Consider `CC1CCN(c2cc(-n3cnc(C(=O)N4CCSCC4)c3)ncn2)CC1`, for which the “Percent Effect” value was 13.65%.
In the case of `CS(=O)(=O)N1CCN(C(=O)CN2CCCc3c(F)cc(F)cc32)CC1` it was 12.08%; in that of `CC(C)c1nn(C)c(N(C)C)c1CNCCC(=O)NC1CCCC1`, -3.602%; in that of `COc1nc2c(cc1C(=O)NCCc1nc3ccccc3s1)CCC2`, -9.25%.
Consider `O=C(c1cnco1)N1C[C@@H]2CC[C@H](Oc3cccc(F)c3)[C@@H]2C1`, for which the “Percent Effect” value is on record as -6.458%.
As to `Cc1ccc(-c2ccnc(NC(C)c3n[nH]c(C)n3)n2)c(C)n1` (stereo unspecified), the “Percent Effect” value worked out at -0.9271%.
On to `CC(C)c1nc(-c2cc(C(=O)NCCN(C)C)c3ccccn23)cs1.O=C(O)C(F)(F)F`, for which the “Percent Effect” value is on record as -4.099%.
In the case of `c1cnn(CC2CN(Cc3noc(C4CC4)n3)CCO2)c1` (stereo unspecified) it was -0.1842%.
In the case of `Cc1cccnc1[C@H](C)NC(=O)Cc1cc2c(cc1Cl)OCCO2` it was 3.322%.
Under `Cc1scc(C(=O)N2CCC3(CC(=O)NC3=O)C2)c1-c1ccccc1` (stereo unspecified) stands -14.34%.
As to `COCC(=O)N1CCCCC1c1nc(CN(C)C(C)=O)cc(N(C)C)n1` (stereo unspecified), the “Percent Effect” value was 103.1%.
Under `Cn1cc(N2CCC(Nc3ccc4nccnc4n3)C2=O)cn1` (stereo unspecified) stands -8.237%; under `CCCN(CC(F)F)c1cc(COC)nc2ncnn12`, -12.24%.
As to `CSc1ccc(NCc2csc(C)n2)cc1F`, the “Percent Effect” value came out at 74.08%.
With `COCc1cc(N(C)Cc2ncnn2C)nc(C(C)(C)C)n1`, the “Percent Effect” value is recorded as -13.36%.
`O=C(NCCNc1ncccn1)C1CCN(C(=O)N2CCCC2)CC1`: the “Percent Effect” value turned out to be 88.68%.
As to `NC(=O)C1CCCN(Cc2ccc(C(=O)Nc3cnns3)cc2)C1` (stereo unspecified), the “Percent Effect” value is 103.7%.
As to `CCOC(=O)c1c(NC(=O)CN2CCN(C(C)=O)CC2)sc(C)c1C`, the “Percent Effect” value is given as 112.4%.
In the case of `CCC(C)(C)NC(=O)COC(=O)c1cc(C)ccc1NC(=O)N(C)C` it was -1.36%; in that of `CS(=O)(=O)NCC1CCCN(C(=O)c2ccc3c(c2)CCCC3)C1` (stereo unspecified), 4.156%.
`COCCNC(=O)c1cc(COc2cncc(Cl)c2)on1`: the “Percent Effect” value was 6.247%.
Take `Cl.Cn1ncc2c1CCCC2NCc1ccc(Br)s1` (stereo unspecified): the “Percent Effect” value is on record as -6.912%.
Turning to `Cc1cc(=O)[nH]c(CCNC(=O)C(c2ccc(F)cc2)N(C)C)n1` (stereo unspecified), the “Percent Effect” value is reported as 1.632%.
Under `O=C(O)c1ccnc(-c2ccnc(N3CCC(F)(F)CC3)n2)c1` stands -4.386%; under `CC(C)N1CC2(CCCN(Cc3noc(C4CCCC4)n3)C2)CCC1=O` (stereo unspecified), 0.7717%.
Under `CSCCCN1CC[C@@H](NC(=O)c2cnccn2)[C@H](O)C1` stands -11.75%.
For `Cc1ccccc1-c1cc(NC(=O)Cn2ccccc2=O)n(C)n1`, the “Percent Effect” value is listed as -15.16%.
As to `CCC(Sc1ncc(CO)n1C)c1ccccc1` (stereo unspecified), the “Percent Effect” value worked out at 5.427%.
Under `CC(C)N(C)S(=O)(=O)N(C)Cc1cnn(Cc2ccccc2)c1` stands -14.36%.
With `COC(=O)c1ccc(S(=O)(=O)NCC(C)(O)c2cccs2)cc1` (stereo unspecified), the “Percent Effect” value is reported as -7.069%.
In the case of `COc1ccc(Cc2cccc(C3CCN(C)CC3)n2)cc1`, the “Percent Effect” value was -4.713%.
Regarding `CCOCC1CN(Cc2ccc3c(c2)OCO3)Cc2ncn(C)c21` (stereo unspecified), the “Percent Effect” value turned out to be 101.2%.
Under `COC(=O)CCC(=O)N1CCCC2(CCCN2Cc2cccc(F)c2)C1.O=C(O)C(F)(F)F` (stereo unspecified) stands 107.2%.
Under `COCC(=O)N1CCC2(CCC2NC(=O)c2ccn(C)c2)CC1` (stereo unspecified) stands -13.3%; under `COc1ncc(CN2CC[C@@](C)(O)[C@H](Oc3cccc(F)c3)C2)cn1`, 2.732%; under `O=C1CCC2(CCCN(C(=O)c3ccc[nH]3)C2)CN1CCc1c[nH]cn1` (stereo unspecified), -3.691%.
Regarding `COCC1CCN(S(=O)(=O)N2C[C@@H](C)[C@@](C)(O)C2)CC1`, the “Percent Effect” value was 1.126%.
In the case of `CCC(CNC1CCN(C(C)=O)CC1)Oc1ccccc1Cl` (stereo unspecified) it was 3.786%; in that of `CN(C)C(=O)CN1CC[C@H]2CN(S(C)(=O)=O)C[C@@H]2C1=O.O=C(O)C(F)(F)F`, -14.63%; in that of `COC(=O)C(C)(C)NC(=O)C1CC(=O)N(CC(F)(F)F)C1` (stereo unspecified), 83.67%.
Under `CN(C)C(=O)C1CCN(C2CCN(CC3CC3)CC2)CC1.O=C(O)C(F)(F)F.O=C(O)C(F)(F)F` stands 109%.
As for `Cc1noc(C)c1CN1CCC2(CC1)CC(Oc1cccnc1)C2.O=C(O)C(F)(F)F.O=C(O)C(F)(F)F`, the “Percent Effect” value is on record as 7.225%.
Regarding `CCc1cc(O)n2nc(C3CCCN3C(=O)c3ccccn3)cc2n1` (stereo unspecified), the “Percent Effect” value is 131.2%.
In the case of `CCCN1CCC(N2CCN(c3cccc(C)n3)CC2)CC1` it was 3.962%; in that of `O=C(O)C(F)(F)F.O=C1N(Cc2ccncc2)CCC12CCCN(c1ncc(F)cn1)C2` (stereo unspecified), 97.96%; in that of `Cc1cncc(C2CCCN(CC3CCC3)C2)n1` (stereo unspecified), 105.7%.
On to `CCC[C@@H]1CN(C(=O)c2cc3ccccc3s2)C[C@H]1NS(C)(=O)=O`, for which the “Percent Effect” value is reported as -8.95%.
Under `CCN(CC1COc2ccccc2O1)C(=O)C1=NN(C)C(=O)CC1` (stereo unspecified) stands 17.44%; under `CCc1nc(CNc2ccc(C(=O)NCc3ccco3)cc2C)no1`, -7.097%.
On to `CCC(=O)NC1CCCN(Cc2ccc(-n3ccnc3)cc2)C1` (stereo unspecified), for which the “Percent Effect” value is reported as 12%.
For the compound `COc1nccnc1N1CCN(Cc2cccc(C)c2)C(=O)C1`, the “Percent Effect” value is -1.846%.
Under `c1ccc(-c2noc(CNC3CCc4ncnn4C3)n2)nc1` (stereo unspecified) stands 0.9775%; under `CC(C)CCN1CCC2(CC1)NCc1ccccc1NC2=O`, 110.4%.
Take `Cc1ccc(CN2CC[C@@H]3[C@@H](CO[C@H]3CN(C)C)C2)o1.O=C(O)C(F)(F)F.O=C(O)C(F)(F)F`: the “Percent Effect” value was -16.8%.
Under `CC(C)C(O)C(C)(C)CNC(=O)NCc1ccc(-n2cncn2)cc1` (stereo unspecified) stands -5.14%; under `CS(=O)(=O)N[C@H]1CN(CCOCc2ccccc2)C[C@@H]1C1CC1`, -6.261%.
Consider `CCC(C)(O)CNc1ccc(S(=O)(=O)C(F)F)cc1` (stereo unspecified), for which the “Percent Effect” value is listed as -17.2%.
Under `COc1cccc2c1ccn2CC(=O)N[C@@H](CCSC)C(=O)O` stands 11.73%; under `O=C(O)C(F)(F)F.O=C(O)C(F)(F)F.O=C(O)C(F)(F)F.O=C(c1ccncc1)N1CCN(Cc2cccnc2)c2ncccc2C1`, 105.3%.
For `Cc1nnc2n1CCN(C(=O)CN1C(=O)C(C)Oc3ccccc31)C2` (stereo unspecified), the “Percent Effect” value was found to be 3.234%.

These data come from ChEMBL document CHEMBL3988442, “University of Dundee, Small-Polar-MMV Screening Library” (2021).
